# Out of some 5,500 compounds screened, about 2,000 (36%) were called active. About 18% were inconclusive and are not listed. The list shows a part of the results. Unmarked numbers belong to inactive results. Rule as the data show it: active = normalized growth mostly below about 0.91 (no sharp cut-off); inconclusive = no clear call, values can overlap the other calls; inactive = mostly above about 0.92.
# Test: chemical genetic growth profiling, strain panel (AID 1159580);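 also: tested at 20 µM; growth read once vehicle control cultures reached saturation at 30 °C; 1 = growth at the plate median or of vehicle wells; lower values mean less growth of the strain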
# Conditions: S. cerevisiae deletion strains, growth OD
# [1] = locus YAR019C, strain CDC15, hits give low values
# [2] = locus YBL105C, strain PKC1, hits give low values
# [3] = locus YBR135W, strain CKS1, hits give low values
# [4] = locus YBR136W, strain MEC1, hits give low values
# [5] = locus YBR160W, strain CDC28, hits give low values
# [6] = locus YDL017W, strain CDC7, hits give low values
# [7] = locus YDL028C, strain MPS1, hits give low values
# [8] = locus YDL101C, strain DUN1, hits give low values
# [9] = locus YDL108W, strain KIN28, hits give low values
# [10] = locus YDL132W, strain cdc53, hits give low values
# [11] = locus YDL214C, strain PRR2, hits give low values
# [12] = locus YDR052C, strain DBF4, hits give low values
# [13] = locus YDR054C, strain cdc34, hits give low values
# [14] = locus YDR226W, strain ADK1, hits give low values
# [15] = locus YDR477W, strain SNF1, hits give low values
# [16] = locus YER123W, strain YCK3, hits give low values
# [17] = locus YER133W, strain GLC7, hits give low values
# [18] = locus YFL009W, strain cdc4, hits give low values
# [19] = locus YFL029C, strain CAK1, hits give low values
# [20] = locus YFR003C, strain YPI1, hits give low values
# [21] = locus YFR019W, strain FAB1, hits give low values
# [22] = locus YFR028C, strain CDC14, hits give low values
# [23] = locus YGR040W, strain KSS1, hits give low values
# [24] = locus YGR052W, strain FMP48, hits give low values
# [25] = locus YGR092W, strain DBF2, hits give low values
# [26] = locus YHR030C, strain SLT2, hits give low values
# [27] = locus YHR079C, strain IRE1, hits give low values
# [28] = locus YHR082C, strain KSP1, hits give low values
# [29] = locus YHR205W, strain SCH9, hits give low values
# [30] = locus YIL147C, strain SLN1, hits give low values
# [31] = locus YJL095W, strain BCK1, hits give low values
# [32] = locus YJL128C, strain PBS2, hits give low values
# [33] = locus YJL157C, strain FAR1, hits give low values
# [34] = locus YJR016C, strain ILV3, hits give low values
# [35] = locus YJR066W, strain TOR1 (second series), hits give low values
# [36] = locus YJR066W, strain TOR1, hits give low values
# [37] = locus YKL048C, strain ELM1, hits give low values
# [38] = locus YKL067W, strain YNK1, hits give low values
# [39] = locus YKL101W, strain HSL1, hits give low values
# [40] = locus YKL193C, strain SDS22, hits give low values
# [41] = locus YKL203C, strain TOR2, hits give low values
# [42] = locus YLR113W, strain HOG1, hits give low values
# [43] = locus YLR133W, strain CKI1, hits give low values
# [44] = locus YLR403W, strain SFP1, hits give low values
# [45] = locus YML070W, strain DAK1, hits give low values
# [46] = locus YMR001C, strain CDC5, hits give low values
# [47] = locus YMR205C, strain PFK2 (second series), hits give low values
# [48] = locus YMR277W, strain FCP1, hits give low values
# [49] = locus YNL006W, strain LST8, hits give low values
# [50] = locus YNL020C, strain ARK1, hits give low values
# [51] = locus YNL161W, strain CBK1, hits give low values
# [52] = locus YNL183C, strain NPR1, hits give low values
# [53] = locus YNL207W, strain RIO2, hits give low values
# [54] = locus YNL222W, strain SSU72, hits give low values
# [55] = locus YNL307C, strain MCK1 (second series), hits give low values
# [56] = locus YOL078W, strain AVO1, hits give low values
# [57] = locus YOL136C, strain PFK27, hits give low values
# [58] = locus YOR061W, strain CKA2, hits give low values
# [59] = locus YOR119C, strain RIO1, hits give low values
# [60] = locus YOR231W, strain MKK1, hits give low values
# [61] = locus YOR329C, strain SCD5, hits give low values
# [62] = locus YPL031C, strain PHO85, hits give low values
# [63] = locus YPL153C, strain RAD53, hits give low values
# [64] = locus YPL204W, strain HRR25, hits give low values
# [65] = locus YPL209C, strain IPL1, hits give low values
# [66] = locus YPL256C, strain CLN2, hits give low values
# [67] = locus YPR025C, strain CCL1, hits give low values
# [68] = locus YPR106W, strain ISR1, hits give low values
# [69] = locus YPR111W, strain DBF20, hits give low values
# [70] = strain NNK1, hits give low values
# [71] = strain TSCII, hits give low values
structure (smiles),measurement,setting,value
S=C(Nc1cc(-c2cccs2)[nH]n1)Nc1ccccc1Cl,normalized growth,[1],0.93
same,normalized growth,[2],0.938
same,normalized growth,[3],0.934
same,normalized growth,[4],0.934
same,normalized growth,[5],0.943
same,normalized growth,[6],0.938
same,normalized growth,[7],0.932
same,normalized growth,[8],0.945
same,normalized growth,[9],0.938
same,normalized growth,[10],0.955
same,normalized growth,[11],0.825
same,normalized growth,[12],0.942
same,normalized growth,[13],0.916
same,normalized growth,[14],0.939
same,normalized growth,[15],0.816
same,normalized growth,[16],0.755
same,normalized growth,[17],0.809
same,normalized growth,[18],0.929
same,normalized growth,[19],0.925
same,normalized growth,[20],0.934
same,normalized growth,[21],0.859
same,normalized growth,[22],0.932
same,normalized growth,[23],0.819
same,normalized growth,[24],0.908
same,normalized growth,[25],0.796
same,normalized growth,[26],0.616 (active)
same,normalized growth,[27],0.842
same,normalized growth,[28],0.821
same,normalized growth,[29],0.813
same,normalized growth,[30],0.93
same,normalized growth,[31],0.748
same,normalized growth,[32],0.908
same,normalized growth,[33],0.836
same,normalized growth,[34],0.935
same,normalized growth,[35],0.778
same,normalized growth,[36],0.773
same,normalized growth,[37],0.885
same,normalized growth,[38],0.835
same,normalized growth,[39],0.891
same,normalized growth,[40],0.917
same,normalized growth,[41],0.866
same,normalized growth,[42],0.739 (active)
same,normalized growth,[43],0.858
same,normalized growth,[44],0.827
same,normalized growth,[45],0.834
same,normalized growth,[46],0.927
same,normalized growth,[47],0.877
same,normalized growth,[48],0.93
same,normalized growth,[49],0.937
same,normalized growth,[50],0.837
same,normalized growth,[51],0.938
same,normalized growth,[52],0.803
same,normalized growth,[53],0.913
same,normalized growth,[54],0.939
same,normalized growth,[55],0.746
same,normalized growth,[56],0.932
same,normalized growth,[57],0.859
same,normalized growth,[58],0.859
same,normalized growth,[59],0.88
same,normalized growth,[60],0.829
same,normalized growth,[61],0.935
same,normalized growth,[62],0.8
same,normalized growth,[63],0.804
same,normalized growth,[64],0.791
same,normalized growth,[65],0.942
same,normalized growth,[66],0.72 (active)
same,normalized growth,[67],0.936
same,normalized growth,[68],0.932
same,normalized growth,[69],0.942
same,normalized growth,[70],0.94
same,normalized growth,[71],0.936
O=C(Nc1cc(Cl)cc(Cl)c1)Nc1cc(-c2cccs2)[nH]n1,normalized growth,[1],0.957
same,normalized growth,[2],0.97
same,normalized growth,[3],0.958
same,normalized growth,[4],0.972
same,normalized growth,[5],0.959
same,normalized growth,[6],0.971
same,normalized growth,[7],0.964
same,normalized growth,[8],0.972
same,normalized growth,[9],0.97
same,normalized growth,[10],0.949
same,normalized growth,[11],0.826
same,normalized growth,[12],0.978
same,normalized growth,[13],0.95
same,normalized growth,[14],0.973
same,normalized growth,[15],0.85
same,normalized growth,[16],0.712
same,normalized growth,[17],0.864
same,normalized growth,[18],0.956
same,normalized growth,[19],0.956
same,normalized growth,[20],0.964
same,normalized growth,[21],0.759 (active)
same,normalized growth,[22],0.967
same,normalized growth,[23],0.816
same,normalized growth,[24],0.916
same,normalized growth,[25],0.686
same,normalized growth,[26],0.459 (active)
same,normalized growth,[27],0.734
same,normalized growth,[28],0.733
same,normalized growth,[29],0.796
same,normalized growth,[30],0.967
same,normalized growth,[31],0.739
same,normalized growth,[32],0.982
same,normalized growth,[33],0.849
same,normalized growth,[34],0.948
same,normalized growth,[35],0.8
same,normalized growth,[36],0.762
same,normalized growth,[37],0.89
same,normalized growth,[38],0.854
same,normalized growth,[39],0.861
same,normalized growth,[40],0.958
same,normalized growth,[41],0.872
same,normalized growth,[42],0.825 (active)
same,normalized growth,[43],0.851
same,normalized growth,[44],0.806
same,normalized growth,[45],0.815
same,normalized growth,[46],0.965
same,normalized growth,[47],0.88
same,normalized growth,[48],0.959
same,normalized growth,[49],0.955
same,normalized growth,[50],0.854
same,normalized growth,[51],0.959
same,normalized growth,[52],0.772
same,normalized growth,[53],0.949
same,normalized growth,[54],0.957
same,normalized growth,[55],0.744
same,normalized growth,[56],0.954
same,normalized growth,[57],0.763
same,normalized growth,[58],0.891
same,normalized growth,[59],0.906
same,normalized growth,[60],0.817
same,normalized growth,[61],0.962
same,normalized growth,[62],0.791
same,normalized growth,[63],0.739
same,normalized growth,[64],0.669
same,normalized growth,[65],0.958
same,normalized growth,[66],0.755 (active)
same,normalized growth,[67],0.963
same,normalized growth,[68],0.953
same,normalized growth,[69],0.947
same,normalized growth,[70],0.948
same,normalized growth,[71],0.961
O=C(Nc1cc(Cl)cc(Cl)c1)Nc1cc(-c2ccco2)[nH]n1,normalized growth,[2],0.935
same,normalized growth,[3],0.929
same,normalized growth,[4],0.935
same,normalized growth,[5],0.942
same,normalized growth,[6],0.95
same,normalized growth,[7],0.937
same,normalized growth,[9],0.938
same,normalized growth,[10],0.608 (active)
same,normalized growth,[11],0.293 (active)
same,normalized growth,[12],0.945
same,normalized growth,[13],0.566 (active)
same,normalized growth,[14],0.94
same,normalized growth,[15],0.294 (active)
same,normalized growth,[16],0.15 (active)
same,normalized growth,[17],0.269 (active)
same,normalized growth,[19],0.616 (active)
same,normalized growth,[20],0.94
same,normalized growth,[21],0.147 (active)
same,normalized growth,[22],0.935
same,normalized growth,[23],0.288 (active)
same,normalized growth,[24],0.23 (active)
same,normalized growth,[25],0.128 (active)
same,normalized growth,[26],0.103 (active)
same,normalized growth,[27],0.119 (active)
same,normalized growth,[28],0.209 (active)
same,normalized growth,[29],0.287 (active)
same,normalized growth,[30],0.934
same,normalized growth,[31],0.112 (active)
same,normalized growth,[32],0.944
same,normalized growth,[33],0.257 (active)
same,normalized growth,[34],0.928
same,normalized growth,[35],0.129 (active)
same,normalized growth,[36],0.142 (active)
same,normalized growth,[37],0.454 (active)
same,normalized growth,[38],0.316 (active)
same,normalized growth,[39],0.38 (active)
same,normalized growth,[41],0.253 (active)
same,normalized growth,[42],0.146 (active)
same,normalized growth,[43],0.295 (active)
same,normalized growth,[44],0.229 (active)
same,normalized growth,[45],0.181 (active)
same,normalized growth,[46],0.935
same,normalized growth,[47],0.496 (active)
same,normalized growth,[48],0.777 (active)
same,normalized growth,[49],0.839 (active)
same,normalized growth,[50],0.3 (active)
same,normalized growth,[51],0.948
same,normalized growth,[52],0.169 (active)
same,normalized growth,[53],0.894
same,normalized growth,[54],0.923
same,normalized growth,[55],0.202 (active)
same,normalized growth,[57],0.166 (active)
same,normalized growth,[58],0.322 (active)
same,normalized growth,[59],0.245 (active)
same,normalized growth,[60],0.115 (active)
same,normalized growth,[61],0.951
same,normalized growth,[62],0.204 (active)
same,normalized growth,[63],0.145 (active)
same,normalized growth,[64],0.163 (active)
same,normalized growth,[65],0.941
same,normalized growth,[66],0.14 (active)
same,normalized growth,[67],0.93
same,normalized growth,[68],0.943
same,normalized growth,[69],0.944
same,normalized growth,[70],0.913
